PubChem BioAssay (NCATS)
Several values for one entry are separate records, joined by “and”; a condition that tells them apart may be missing. Equal entries are not always repeated. Results filed as inconclusive are left out. Activity calls are given as the source filed them. Unless noted, the call rests on the fitted dose curve; in most records, active means well fitted curve in the direction sought with a large enough effect; inconclusive means small, poorly fitted or top-dose-only effect, or another doubt; inactive means no such curve, though single readings can be large; an effect the other way counts as inactive or inconclusive.

How the values were obtained:
[1] = Cell Viability - BJ (AID 421; calls by dose curve;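 further: potency means the concentration at half of the fitted maximal effect; cells exposed to compound for 40 hours at 37 °C before readout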); conditions: BJ fibroblast viability, qHTS
In short: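 Cytotoxicity in human BJ foreskin fibroblasts is scored as loss of cellular ATP after a 40-hour exposure, measured by luciferase luminescence. Controls are DMSO and 100 uM tamoxifen.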

[2] = Cell Viability - HepG2 (AID 433; calls by dose curve;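 further: potency means the concentration at half of the fitted maximal effect; potency for ATP loss meaning cytotoxicity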); conditions: qHTS
In short: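 Cytotoxicity is scored as loss of intracellular ATP in HepG2 cells exposed to compounds for 40 h. Concentration-response curves, normalized to DMSO and 100 uM tamoxifen, give AC50 values.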

[3] = Cell Viability - MRC5 (AID 434; calls by dose curve;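 further: potency means the concentration at half of the fitted maximal effect; cells exposed to compound for 40 hours at 37 °C; potency reflects cytotoxicity seen as loss of intracellular ATP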); conditions: MRC5 lung fibroblast viability, qHTS
In short: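 ATP luminescence read-out (CellTiter-Glo, 20 min RT) after 40 hr, 37 °C compound exposure of 1500 MRC5 cells/well. Data normalized to DMSO (basal) and 100 uM tamoxifen (100% inhibition); AC50 from standard Hill equation.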

[4] = Cell Viability - SK-N-SH (AID 435; calls by dose curve;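 further: potency means the concentration at half of the fitted maximal effect; compound exposure lasted 40 h at 37 °C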); conditions: SK-N-SH neuroblastoma cell viability qHTS
In short: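 Cells seeded at 1500 per well and incubated 5 hr at 37 °C. Compound added, then 40 hr at 37 °C. CellTiter-Glo added, 20 min at room temperature, luminescence read.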

[5] = target: Mitogen-activated protein kinase 10 (Mus musculus) (UniProt Q61831); experiment: JNK3 AlphaScreen Assay (AID 530; active means well fitted curve in either direction with a large enough effect, not every such curve was filed as active;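 further: kinase came from lysate of stimulated human HepG2 cells; signal reports phosphorylation of biotinylated GST-cJun 1-79 at Ser73 with 10 µM ATP; on the % scale 0 is the no-effect control and ±100 the full control effect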); conditions: JNK3 lysate, c-Jun phosphorylation; series mostly up to 57.1 µM
In short: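 HepG2 lysate (IL-1b/TNFa pre-activated) + biotin-GST-cJun 1-79 + anti-pSer73 cJun; cpd titration, 15 min RT; ATP 10 uM start; Tris pH 7.6, MgCl2, DTT, vanadate; beads in EDTA buffer; AlphaScreen.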

[6] = Cell Viability - N2a (AID 540); conditions: N2a mouse neuroblastoma cell viability; at 92.2 µM (top of the series);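 further: cells exposed to compound for 40 h at 37 °C; plate controls were DMSO alone for no effect and tamoxifen control for full effect; nearly all actives have a fitted effect of over 45% in size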
In short: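 In this qHTS cytotoxicity screen, ATP-dependent luciferase luminescence reports viable N2a cells after a 40 hr compound exposure in complete culture medium. Potencies are AC50 values from standard Hill equation fits.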

[7] = Cell Viability - HUV-EC-C (AID 542); conditions: HUV-EC-C endothelial cell viability, qHTS; series mostly up to 92.2 µM; further: on the % scale 0 is the no-effect control and ±100 the full control effect; nearly all actives have a fitted effect of over 35% in size
In short: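 Concentration-dependent ATP loss in HUV-EC-C cells is the measure. Exposure lasts 40 hr at 37 °C; luminescence follows CellTiter-Glo addition, and Hill fits give AC50.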

[8] = Cell Viability - SH-SY5Y (AID 544); conditions: SH-SY5Y neuroblastoma cell viability; viability change, negative = cytotoxic: at 92.2 µM (top of the series); further: nearly all actives have a fitted effect of over 55% in size
In short: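 Quantitative HTS in SH-SY5Y neuroblastoma cells, 40 hr treatment at 37 °C, ATP content by luciferase luminescence; AC50 from Hill fits.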

[9] = Cell Viability - Renal Proximal Tubule (AID 545); conditions: renal proximal tubule cells viability; at 91.7 µM (top of the series), primary cells of rat origin unless noted; further: nearly all actives have a fitted effect of over 40% in size
In short: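 Cytotoxicity is scored as a concentration-dependent drop in cellular ATP in primary rat renal proximal tubule cells exposed for 40 hr. AC50 derives from Hill modelling.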

[10] = Cell Viability - Mesenchymal (AID 546); conditions: mesenchymal cells viability, qHTS; series mostly up to 91.7 µM;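 further: cells exposed to compound for 40 hours before reading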
In short: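 Human renal mesenchymal cells (glomerulus-derived), 1000 cells/well, 5 hr 37 °C pre-incubation; compound 40 hr, 37 °C; CellTiter-Glo, 20 min RT; luminescence; AC50 via Hill equation.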

[11] = Cellular Toxicity (caspase-3) Jurkat (AID 655); conditions: Jurkat caspase-3 activation, luminescence, DMSO = 0%, tamoxifen = 100%; at 92.2 µM (top of the series);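 further: cells exposed to compound for 16 h at 37 °C before reading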
In short: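 Caspase 3/7 activation is scored as increased luminescence in Jurkat cells cultured with compound for 16 hours in complete medium. AC50 values come from Hill fits of qHTS concentration-response data normalized to DMSO and 100 uM tamoxifen controls.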

[12] = Cellular Toxicity (caspase-3) SHSY5Y (AID 657); conditions: SH-SY5Y caspase-3 activation, DMSO zero, 10 µM staurosporine = 100%; series mostly up to 91.7 µM
In short: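 Cells plated and incubated 5 h at 37 °C, dosed over a concentration range, incubated 16 h, then given Caspase-Glo 3/7 reagent for 1 h at room temperature before luminescence reading. Staurosporine (10 uM) defined full stimulation.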

[13] = Cellular Toxicity (caspase-3) BJ (AID 658); conditions: BJ fibroblasts, luminescence, normalized: DMSO 0%, staurosporine 100%; series mostly up to 91.7 µM
In short: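 qHTS, BJ fibroblasts, 1000 cells/well; 5 hr preincubation, 16 hr compound, 37 °C; Caspase-Glo 3/7 reagent, 1 hr RT; luminescence. DMSO = 0%, 10 uM staurosporine = 100%. Hill-equation AC50.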

[14] = Cellular Toxicity (caspase-3) MRC-5 (AID 659); conditions: MRC-5 cells, luminescence, normalized: DMSO 0%, 10 µM staurosporine 100%; series mostly up to 91.7 µM
In short: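 MRC-5 fibroblasts, 1500/well; 16 h cpd, 37 °C; Caspase-Glo 3/7, 1 h RT; lumi read. Norm: DMSO = 0%, 10 uM staurosporine = 100%. Hill-fit AC50 from qHTS conc-response.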

[15] = Cellular Toxicity (caspase-3) Mesangial (AID 660); conditions: mesangial cells, normalized: DMSO 0%, 100 µM tamoxifen 100%; series mostly up to 91.7 µM;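 further: combined caspase 3 and 7 activity read by Caspase-Glo luminescence; cells exposed to compound for 16 h before the caspase read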
In short: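 AC50 values come from Hill-equation fits of caspase 3/7 activation, measured as Caspase-Glo luminescence in human glomerular mesangial cells exposed to compound for 16 h at 37 °C; 100% set by 100 uM tamoxifen.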

[16] = Cellular Toxicity (caspase-3) SK-N-SH (AID 661); conditions: SK-N-SH caspase-3 activation, qHTS, DMSO as zero, staurosporine as full; series mostly up to 91.7 µM
In short: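 Apoptosis readout in SK-N-SH neuroblastoma: Caspase-Glo 3/7 luminescence following 16 hr treatment in complete culture medium. Normalization used DMSO and 10 uM staurosporine controls.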

[17] = Cellular Toxicity (caspase-3) Renal Proximal Tubule (AID 667); conditions: renal proximal tubule cells; at 91.7 µM (top of the series), primary cells freshly taken from rat, solvent-only wells 0%, staurosporine 100% unless noted;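 further: cells exposed to compound for 16 hours at 37 °C before detection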
In short: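 In qHTS format, rat primary proximal tubule cells seeded at 1000 per well are exposed to compounds for 16 hours at 37 °C. An increase in Caspase-Glo 3/7 luminescence indicates caspase activation.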

[18] = qHTS Assay for Identification of Small Molecule Inducers of Hypoxia Response (AID 2120; active means well fitted curve in the direction sought with a large enough effect in the signal ratio, with a control signal flat, not every such curve was filed as active; the % refers to the signal ratio; further: 0% is about no effect); conditions: hypoxia response reporter cells, beta-lactamase ratio readout; series mostly up to 104 µM
In short: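 HRE-bla ME-180, 2500 cells/well, 0.5% dialyzed FBS medium; cpd titration, 17 h 37 degrees C; CCF4 2.5 h RT; Ex 405, Em 460/530 ratio -> %Activity, AC50.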

[19] = qHTS assay for small molecule disruptors of the mitochondrial membrane potential - 5 hr assay (AID 651755; calls by dose curve; further: on the % scale 0 is the no-effect control and ±100 the full control effect; nearly all actives have a fitted effect of over 40% in size); conditions: JC-1-type ratio dye; series mostly up to 92.2 µM
In short: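 Read-out: ratiometric Mito-MPS fluorescence, green monomer (ex 490/em 535) vs red mitochondrial aggregate (ex 540/em 590). HepG2 cells treated 5 hr at 37C before 30 min dye loading.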

[20] = target: Peroxisome proliferator-activated receptor alpha (Homo sapiens) (UniProt Q07869); experiment: qHTS assay for small molecule agonists of the peroxisome proliferator-activated receptor alpha (PPARalpha) signaling pathway (AID 651778); conditions: PathHunter PPARalpha complementation, chemiluminescence, 6 h; hits give high values; further: % of control where 0% means no effect
In short: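 Enzyme-fragment complementation assay in which ligand-bound PPARalpha translocates and forms an active enzyme that generates chemiluminescence. Cells were plated overnight, exposed to compound for 6 hr at 37 C, and then given detection reagent for 60 min at room temperature.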

Sequence of Peroxisome proliferator-activated receptor alpha (Homo sapiens) (Q07869 whole entry, looked up, the tested form may be a part): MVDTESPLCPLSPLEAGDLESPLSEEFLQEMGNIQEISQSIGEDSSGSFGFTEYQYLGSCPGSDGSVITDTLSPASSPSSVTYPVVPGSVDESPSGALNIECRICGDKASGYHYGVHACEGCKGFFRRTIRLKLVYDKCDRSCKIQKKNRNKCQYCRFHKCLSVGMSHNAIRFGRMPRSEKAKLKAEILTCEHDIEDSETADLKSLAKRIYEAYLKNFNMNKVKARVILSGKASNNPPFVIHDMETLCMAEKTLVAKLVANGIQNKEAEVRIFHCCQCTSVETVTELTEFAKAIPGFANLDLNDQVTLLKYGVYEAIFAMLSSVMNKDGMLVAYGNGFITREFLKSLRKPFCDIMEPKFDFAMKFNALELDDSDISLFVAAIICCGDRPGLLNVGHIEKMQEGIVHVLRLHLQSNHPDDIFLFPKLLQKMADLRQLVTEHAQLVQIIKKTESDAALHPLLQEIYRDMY

CCSC(=O)Cl
inactive: Potency [1] > 92 µM | Potency [2] > 92 µM | Potency [3] > 92 µM | Potency [4] > 92 µM | outcome [5] | activity change, negative = cytotoxicity [6] 2.21% | Potency [7] | Potency [8] | activity change, negative = cytotoxicity [9] -4.42% | outcome [10] | caspase-3 activation [11] -0.54% | outcome [12] | outcome [13] | outcome [14] | outcome [15] | outcome [16] | caspase-3 activation [17] 8.48% | outcome [18] | Potency [19] | max response [20] 0.356%

C1CCC2CCCCC2C1 (stereo unspecified)
inactive: Potency [1] > 92 µM | Potency [2] > 92 µM | Potency [3] > 92 µM | Potency [4] > 92 µM | outcome [5] | activity change, negative = cytotoxicity [6] 2.93% | Potency [7] | Potency [8] | activity change, negative = cytotoxicity [9] -9.71% | outcome [10] | caspase-3 activation [11] 1.3% | outcome [12] | outcome [13] | outcome [14] | outcome [15] | outcome [16] | caspase-3 activation [17] -7.58% | outcome [18] | Potency [19] | max response [20] -8.42%

OCC(Br)CBr (stereo unspecified)
inactive: Potency [1] > 92 µM | Potency [2] > 92 µM | Potency [3] > 92 µM | Potency [4] > 92 µM | outcome [5] | activity change, negative = cytotoxicity [6] -8.1% | Potency [7] | Potency [8] | activity change, negative = cytotoxicity [9] 0.652% | outcome [10] | caspase-3 activation [11] 0.101% | outcome [12] | outcome [13] | outcome [14] | outcome [15] | outcome [16] | caspase-3 activation [17] 0.653% | outcome [18] | Potency [19] | max response [20] -5.97%

C=C(C)C(=O)OCC1CO1 (stereo unspecified)
inactive: Potency [1] > 92 µM | Potency [2] > 92 µM | Potency [3] > 92 µM | Potency [4] > 92 µM | outcome [5] | activity change, negative = cytotoxicity [6] -4.08% | Potency [7] | Potency [8] | activity change, negative = cytotoxicity [9] -4.58% | outcome [10] | caspase-3 activation [11] 1.42% | outcome [12] | outcome [13] | outcome [14] | outcome [15] | outcome [16] | caspase-3 activation [17] -4.2% | outcome [18] | Potency [19] | max response [20] -4.83%

CCC[CH2][Sn]([Cl])([Cl])[Cl]
inactive: Potency [1] > 92 µM | Potency [2] > 92 µM | Potency [3] > 92 µM | Potency [4] > 92 µM | outcome [5] | activity change, negative = cytotoxicity [6] 12.4% | Potency [7] | Potency [8] | activity change, negative = cytotoxicity [9] -9.62% | outcome [10] | caspase-3 activation [11] 1.34% | outcome [12] | outcome [13] | outcome [14] | outcome [15] | outcome [16] | caspase-3 activation [17] 6.84% | outcome [18] | Potency [19] | max response [20] 0.179% and -1.51%

Cc1ccc(O)c(C)c1
inactive: Potency [1] > 92 µM | Potency [2] > 92 µM | Potency [3] > 92 µM | Potency [4] > 92 µM | outcome [5] | activity change, negative = cytotoxicity [6] 1.99% | Potency [7] | Potency [8] | activity change, negative = cytotoxicity [9] -11.8% [at 91.7 µM] | outcome [10] | caspase-3 activation [11] 2.67% | outcome [12] | outcome [13] | outcome [14] | outcome [15] | outcome [16] | caspase-3 activation [17] -3.58% [at 91.7 µM] | outcome [18] | Potency [19] | max response [20] -1.5% and -1.55% and 1.86%

N#CCCCl
inactive: Potency [1] > 92 µM | Potency [2] > 92 µM | Potency [3] > 92 µM | Potency [4] > 92 µM | outcome [5] | activity change, negative = cytotoxicity [6] -2.76% and -3.85% | Potency [7] | Potency [8] | activity change, negative = cytotoxicity [9] 1.51% and -5.91% | outcome [10] | caspase-3 activation [11] -0.233% and -1.87% | outcome [12] | outcome [13] | outcome [14] | outcome [15] | outcome [16] | caspase-3 activation [17] -13% and 8.86% | outcome [18] | Potency [19] | max response [20] -3.2% and -4.12%

O=C(Oc1ccccc1)N1CCC[C@@]2(CCN(Cc3cc(C(F)(F)F)cc(C(F)(F)F)c3)C2)C1
inactive: outcome [5]

COc1ccc(N)cc1
inactive: Potency [1] > 92 µM | Potency [2] > 92 µM | Potency [3] > 92 µM | Potency [4] > 92 µM | outcome [5] | activity change, negative = cytotoxicity [6] -29.2% and -31.3% | Potency [7] | Potency [8] | activity change, negative = cytotoxicity [9] 0.402% and -5.11% | outcome [10] | caspase-3 activation [11] 2.07% and 0.631% | outcome [12] | outcome [13] | outcome [14] | outcome [15] | outcome [16] | caspase-3 activation [17] 4.4% and -11% | outcome [18] | Potency [19] | max response [20] -0.77% and -1.08%

ClC(Cl)=C(Cl)C(Cl)=C(Cl)Cl
inactive: Potency [1] > 92 µM | Potency [2] > 92 µM | Potency [3] > 92 µM | Potency [4] > 92 µM | outcome [5] | activity change, negative = cytotoxicity [6] -4.4% | Potency [7] | Potency [8] | activity change, negative = cytotoxicity [9] -4.45% | outcome [10] | caspase-3 activation [11] -0.64% | outcome [12] | outcome [13] | outcome [14] | outcome [15] | outcome [16] | caspase-3 activation [17] 5.5% | outcome [18] | Potency [19] | max response [20] -0.178% and -1.05%
